# Potency and affinity values are given separately.
# Legend:
# Staphylococcus aureus = conditions: Concentration 32 ug.mL-1; ASSAY_TEST Inhibition of Bacterial Growth; detection method Absorption (OD600); MEDIA CAMHB; plate type 384well; NBS; CORNING #3640; time 18 hr
# Escherichia coli = conditions: Concentration 32 ug.mL-1; ASSAY_TEST Inhibition of Bacterial Growth; detection method Absorption (OD600); MEDIA CAMHB; plate type 384well; NBS; CORNING #3640; time 18 hr
smiles,measurement,setting,value
CCOP(=O)(OCC)C(Cc1cn(Cc2cnc(C)nc2N)nn1)C(=O)O.O=C(O)C(F)(F)F (configuration not stated),Inhibition,Staphylococcus aureus,18.42%
same,Inhibition,Escherichia coli,-15.56%

# From ChEMBL document CHEMBL4513139, “CO-ADD screening of University of Strathclyde (UK) compounds”
